Rows were chosen to be rich in hits. Some 2.4% of all compounds tested hit in one or more screens of this group.
12-LOX inh – Primary qHTS assay for inhibitors of human arachidonate 12S-lipoxygenase (ALOX12): Round 2; purified 12hLO, xylenol orange hydroperoxide absorbance; AID 1671190, 2021; 580,000 tested, 1.1% active; Potency, µM (titrated, usually from 108 µM), inactives show at the top dose activity change, negative = inhibition, actives largely listed as inhibitors; active means well fitted curve in the direction sought with a large enough effect; inconclusive means small, poorly fitted or top-dose-only effect, or another doubt; inactive means no such curve, though single readings can be large; an effect the other way counts as inactive or inconclusive; further: on the % scale 0 is the no-effect control and ±100 the full control effect
Target sequence (P18054 whole entry, looked up): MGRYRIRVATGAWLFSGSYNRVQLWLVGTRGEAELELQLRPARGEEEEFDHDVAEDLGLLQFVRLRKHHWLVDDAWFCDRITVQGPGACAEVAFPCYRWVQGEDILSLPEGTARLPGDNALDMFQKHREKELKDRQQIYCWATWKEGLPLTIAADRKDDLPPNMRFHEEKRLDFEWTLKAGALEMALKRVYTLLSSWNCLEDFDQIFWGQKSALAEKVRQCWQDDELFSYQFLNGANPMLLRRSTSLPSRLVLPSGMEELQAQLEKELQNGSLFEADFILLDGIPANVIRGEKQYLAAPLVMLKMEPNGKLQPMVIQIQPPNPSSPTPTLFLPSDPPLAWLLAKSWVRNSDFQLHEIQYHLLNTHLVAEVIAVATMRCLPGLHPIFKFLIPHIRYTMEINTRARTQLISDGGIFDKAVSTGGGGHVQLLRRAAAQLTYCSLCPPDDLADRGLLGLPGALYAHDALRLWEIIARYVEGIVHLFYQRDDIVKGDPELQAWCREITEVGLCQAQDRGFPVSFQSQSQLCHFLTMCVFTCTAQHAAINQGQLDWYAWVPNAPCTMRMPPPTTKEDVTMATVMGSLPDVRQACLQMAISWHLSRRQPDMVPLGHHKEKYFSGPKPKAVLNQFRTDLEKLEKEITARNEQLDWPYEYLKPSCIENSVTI
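Hydroperoxide product was detected by ferrous iron/xylenol orange as the 573 to 405 nm absorbance ratio. Arachidonic acid at 40 uM (final) was turned over for 30 min at room temperature by 150 nM human 12hLO, pH 7.0 Hepes buffer, after 15 min compound preincubation.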
PTAP TSG101 blk – qHTS Assay for Iinhibitors of HIV-1 Budding by Blocking the Interaction of PTAP/TSG101 | Tumor susceptibility gene 101 protein (Homo sapiens), Q99816 | Fluorescence polarization, FITC-PTAP peptide / Tsg101 binding | Potency, µM (doses to about 115 µM), for inactives: top-dose activity change, negative = inhibition, actives largely listed as inhibitors | 340,000 tested, under 10 active | AID 493005, 2010; active means well fitted inhibition curve with a large enough effect in the main read-out, with a control signal flat, not every such curve was filed as active; inconclusive means small, poorly fitted or top-dose-only effect, or effect the other way, or a change in a side signal; inactive means no such curve, though single readings can be large or run the other way; further: % of control where 0% means no effect
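Fluorescence polarization binding of Tsg101 binding domain (10 uM final) to FITC-labeled PTAP peptide (50 nM final) in HEPES pH 7.5 buffer with NaCl, Tween 20, EDTA, TCEP. Compounds added before peptide; binding 20 min at RT.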
TDP1 block – qHTS Assay for Inhibitors of Tyrosyl-DNA Phosphodiesterase (TDP1); Tyrosyl-DNA phosphodiesterase 1 (Homo sapiens), Q9NUW8; recombinant TDP1, AlphaScreen DNA substrate cleavage; Potency, µM (doses to about 130 µM), for the others: top-dose activity change, negative = inhibition, most hits filed as inhibitors; 350,000 tested, 0.28% active; active means well fitted curve in the direction sought with a large enough effect; inconclusive means small, poorly fitted or top-dose-only effect, or another doubt; inactive means no such curve, though single readings can be large; an effect the other way counts as inactive or inconclusive; further: on the % scale 0 is the no-effect control and ±100 the full control effect; nearly all actives have a fitted effect of over 40% in size
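E. coli-derived human Tdp1, 1 nM final. Cpd preinc 15 min RT; substrate 15 nM final, 5 min RT; AS bead mix 10 ug/ml final, 10 min RT. Signal loss = tyrosine-FITC cleavage. No-enzyme wells = max signal.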
Rango complex inh – qHTS Assay for Inhibitors of Rango (Ran-regulated importin-beta cargo) - Importin beta complex formation. Importin subunit beta-1 (Homo sapiens), Q14974. Rango CFP/YFP FRET sensor + importin beta, 45 min. Potency, µM (highest dose often 92.2 µM), without a hit: top-dose inhibition of complex formation. 340,000 tested, 0.031% active;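 further: 0% = DMSO wells and 100% = buffer wells lacking importin beta; nearly all actives have a fitted effect of over 15% in size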
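FRET biosensor (snurportin 1 IBB flanked by EYFP and cerulean), 50 nM, with compound 5 min, then 0.125 microM importin beta in PBS, 1 mM DTT, 0.02% Tween-20, 0.1% BSA. CFP/YFP ratio read after 45 min at room temperature; pre-read flags interference.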
ClpP mod – qHTS Assay for Activators of ClpP; purified B. subtilis ClpP, FRET peptide cleavage, 20 min; 340,000 tested, 1.9% active; ATP-dependent Clp protease proteolytic subunit (Bacillus subtilis (strain 168)), P80244; Potency, µM (top dose mostly 57.5 µM), inactives show top-dose activity change, negative = active; active means well fitted falling curve with a large enough effect; inconclusive means small, poorly fitted or top-dose-only effect; inactive means no such curve, though single readings can be large or run the other way; further: the source files actives as falling curves though it sought activators and does not explain the sign; nearly all actives have a fitted effect of over 65% in size
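ClpP 10 microg/mL final, pH 8 Tris/KCl buffer with BSA, glycerol, Tween-20; compound pinned in; FRET-FV substrate; RT 20 min; Ex320/Em430; ΔFRET vs ADEP 5.8 microM, DMSO, no enzyme.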
Rango dissoc inh – qHTS Assay for Inhibitors of RanGTP induced Rango (Ran-regulated importin-beta cargo) - Importin beta complex dissociation; Biochemical FRET Rango-importin beta, RanGTP-induced dissociation; Potency, µM (highest dose often 46.1 µM), without a hit: top-dose activity change, negative = inhibition; 340,000 tested, 0.071% active; AID 540253, 2011; further: % of control where 0% means no effect; nearly all actives have a fitted effect of over 45% in size
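Compounds preincubate 5 min with complex of recombinant Rango and importin beta in PBS with 1 mM DTT. Ran (0.6 uM) loaded with 2 mM GTP plus 0.2 uM RCC1 starts dissociation; FRET is recorded 45 min later.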
* marks the source's active call; other numbers are inactive results; ? = inconclusive; nt = no result shown; [ ] = dose if it differs, or a comment. Unless noted, the call rests on the fitted dose curve. Potency means the concentration at half of the fitted maximal effect.

SMILES	12-LOX inh	PTAP TSG101 blk	TDP1 block	Rango complex inh	ClpP mod	Rango dissoc inh
COc1ccc(C2CCCN2C(=O)NCCn2ccnc2)cc1 (stereo unspecified)	-6.9%	nt	nt	nt	nt	nt
CC(=O)N1CCc2cc([N+](=O)[O-])ccc21	5.5%	-5.0%	nt	-1.1%	-2.6%	-2.5%
COc1ccc(C2(CNC(=O)/C=C\c3ccco3)CCCC2)cc1OC	44.7µM*	-5.2%	2.8%	-4.7%	-0.3%	0.0%
C[C@@H](NS(C)(=O)=O)c1onc(-c2cccnc2)c1C(=O)O	56.2µM*	nt	nt	nt	nt	nt
CSCC(=O)N1CC[C@H](NC(=O)Nc2ccc(F)cc2F)[C@H]1C(=O)N(C)CC(N)=O	17.6%[176 µM]	nt	nt	nt	nt	nt
CC(Oc1ccc2c(C(C)C)cc(=O)oc2c1)C(=O)Nc1cccc(F)c1 (stereo unspecified)	-16.2%	nt	nt	nt	nt	nt
COCCN1C(=O)CS(=O)(=O)C12CCN(C(=O)c1ccc(F)cc1)CC2	45.3%	nt	nt	nt	nt	nt
O=C(CSc1n[nH]c(-c2ccccc2)n1)c1cc(F)ccc1F	-19.6%	nt	nt	nt	nt	nt
CCCCCn1c(N)c(C#N)c2nc3ccccc3nc21	0.6%	0.1%	4.2%	?	?	?
Cc1ccc(Cn2ccc(NC(=O)c3cc(-c4ccc(Cl)cc4)on3)n2)cc1	?	-10.0%	1.9%	0.3%	-7.7%	-6.4%
CCOC(=O)c1c(-c2ccccc2)csc1NC(=O)c1nn(CC)cc1Br	-1.2%	-1.4%	-2.3%	-3.4%	31.6µM*	-16.3%
COc1ccc(-n2nc(C3CCCN(C(=O)Cc4ccc(F)cc4)C3)[nH]c2=O)cc1 (stereo unspecified)	25.7%	nt	nt	nt	nt	nt
CC(=O)c1ccc(NC(=O)CN2C(=O)NC3(CCCCC3)C2=O)cc1	30.1%	nt	nt	nt	nt	nt
Cc1c2c(=O)n(-c3ccc(F)cc3)[nH]c2cc(=O)n1Cc1ccccc1	11.2µM*	nt	nt	nt	nt	nt
Cc1ccc(C)n1C1C(=O)N(C)c2ccc(Cl)cc21 (stereo unspecified)	44.7µM*	nt	nt	nt	nt	nt
Cc1cn2c(=O)c(S(=O)(=O)Nc3ccc(C)c(Cl)c3)c(C)nc2s1	-29.9%	nt	nt	nt	nt	nt
COc1ccc(Cn2c(N)c(C#N)c3nc4ccccc4nc32)cc1OC	-17.9%	1.2%	1.8%	?	14.1µM*	11.6µM*
Cc1ccc(OCC(=O)NNC(=S)NC(=O)COc2ccccc2)cc1	11.2µM*	nt	nt	nt	nt	nt
Cc1ccc(S(=O)(=O)N2[C@@H]3CC[C@H]2CC(NC(=O)c2ccncc2)C3)c(C)c1 (stereo partly specified)	17.8µM*	nt	nt	nt	nt	nt
COc1ccc(C(=O)COC(=O)c2ccc(Cl)nc2)c(OC)c1	?	-0.5%	50.1µM*	0.1%	-17.6%	-2.6%
CCOC(=O)c1c(-c2ccc(F)cc2)csc1/N=C/N(C)C	-3.2%	2.2%	1.2%	4.7%	25.1µM*	3.3%
CCCc1nc(C(=O)NC(CCn2cncn2)c2ccccc2)cs1 (stereo unspecified)	-17.2%	nt	nt	nt	nt	nt
CCC1CCc2c(sc(NC(=O)/C=C/c3ccc(C(C)C)cc3)c2C#N)C1 (stereo unspecified)	1.2%	nt	nt	nt	nt	nt
COc1ccc(-n2nc3ccc(NC(=O)c4ccc(-c5cc(Cl)ccc5Cl)o4)cc3n2)cc1	-9.3%	nt	-3.1%[12.3 µM]	nt	3.3%	nt
Cc1ccccc1S(=O)(=O)N1C(c2ccc(Cl)c(Cl)c2)CC=C(C(=O)O)C1c1cccc(Br)c1 (stereo unspecified)	50.1µM*	nt	nt	nt	-1.8%	nt
O=C1NC(=S)S/C1=C\c1ccc(SCc2ccccc2)o1	12.6µM*	2.5%	2.7%	?	-1.1%	-19.2%
O=C1c2ccccc2-c2ccccc21	-1.3%	nt	nt	nt	nt	nt

Source: PubChem (National Center for Advancing Translational Sciences (NCATS))
